Test results from PubChem BioAssay AID1863 (Southern Research Specialized Biocontainment Screening …, 2009).
Hit rate of the full screen: of about 300,000 compounds, about 480 (0.16%) were called active. Only a sample is shown. Entries with a potency or affinity are not part of this list. Values without a mark were called inactive.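 How the source made its calls: active means inhibition over 29.93%, a cutoff 3 SD above the screen mean, later confirmed by dose response; inconclusive means inhibition over 29.93% but no dose response follow-up; inactive means inhibition at most 29.93% or unconfirmed.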

assay: inhibitors of PhoP regulon expression, primary screen, Salmonella Typhimurium, GFP reporter (AID 1863);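 further: 0% = low Mg2+ inducing control and 100% = high Mg2+ repressing control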; conditions: S. Typhimurium PhoP-regulated promoter GFP reporter, 4 h; at 50 µM; active compounds read high

SMILES	inhibition [%]
COCc1c(C(=O)N/N=C/c2ccc(C)o2)nnn1-c1nonc1N	4.95
COc1cccc(CC(=O)Nc2nc(-c3cccnc3)cs2)c1	-6.4
Cc1ccc(N2C(=O)CC(NNc3nc4ccccc4s3)C2=O)cc1 (stereo unspecified)	7.17
Cc1ccc(Nc2cc(C)nn2-c2nc(C)cc(C)n2)cc1	14.5
Cc1cc(=O)[nH]c(-n2nc(C)cc2C)n1	-11.6
Cc1ccc(S(=O)(=O)N2CCN(Cc3ccccc3)CC2)cc1	-4.43
Cc1cc(C)c2ccc(C(=O)O)nc2c1O	-7.66
Cc1cc(C)c2ccc(NN)nc2c1O	0
CCn1c(C)nnc1SCC(=O)Nc1ccc(N2CCOCC2)cc1	10
O=C(COc1ccccc1[N+](=O)[O-])N1CCC(Cc2ccccc2)CC1	4.09
Cc1nnc(N/N=C/c2c[nH]c3ccccc23)[nH]c1=O	7.38
Cc1nnc(N/N=C/C(C)c2ccccc2)[nH]c1=O (stereo unspecified)	-2.09
S=C(Nc1ccccc1Cl)N(Cc1ccccc1)Cc1cccnc1	4.33
O=C(CSc1ccc(-c2ccccn2)nn1)N1CCc2ccccc21	-3.41
Cc1ccc(-c2csc(NC(=O)C[n+]3cc(-c4ccccc4)n4c3CCC4)n2)cc1	-8.54
Cc1ccc(-c2c[n+](CC(=O)Nc3nc(-c4ccccc4)cs3)c3n2CCC3)cc1	-7.93
O=C(C[n+]1cc(-c2ccc(F)cc2)n2c1CCC2)Nc1nc(-c2ccc(F)cc2)cs1	20.4
O=C(C[n+]1cc(-c2ccccc2)n2c1CCC2)Nc1nc(-c2ccc(F)cc2)cs1	11.3
Cc1ccc(NC(=O)C[n+]2cc(-c3ccccc3)n3c2CCC3)cc1	-4.1
Cc1ccc(NC(=O)C[n+]2cc(-c3ccc(C)cc3)n3c2CCC3)cc1	-9.5
O=C(c1cc2ccc([N+](=O)[O-])cc2oc1=O)N1CCOCC1	-3.48
O=C(COc1ccc(S(=O)(=O)N2CCCCC2)cc1)Nc1ccccc1F	-6.38
O=C(c1ccc(N2CCN(C3CC(=O)N(Cc4cccs4)C3=O)CC2)cc1)c1cccnc1 (stereo unspecified)	4.02
O=C(O)c1ccn2c(C(=O)c3ccccc3)c(-c3ccccc3)cc2c1	-13.9

SMILES	inhibition [%]
CCn1cc(C(=O)NCC2CCCO2)c(=O)c2cc(F)c(N3CCN(C)CC3)cc21 (stereo unspecified)	0.68
CN1CCN(c2c(F)cc3c(=O)c(C(=O)O)cn(CCF)c3c2F)CC1	-2.24
C[C@H]1COc2c(C3(N)CC3)c(F)cc3c(=O)c(C(=O)O)cn1c23	-7.84
C[C@H]1COc2c(N3CCN(C)CC3)c(F)cc3c(=O)c(C(=O)O)cn1c23	-9.45
Cc1cc(C)c(NC(=O)c2cc(S(=O)(=O)N3CCOCC3)ccc2F)c(C)c1	-1.33
CCOc1ccc(C(=O)Nc2ccc(S(=O)(=O)N3CCN(C)CC3)cc2)cc1	8.02
CCOc1ccc(C(=O)Nc2ccc(N3CCN(C)CC3)cc2)cc1	-7.33
Cc1cc(C)n(CC(=O)N2c3ccccc3Sc3ccc(C(F)(F)F)cc32)n1	-5.1
Cc1cc[n+](-c2[nH]c(=O)sc2/C=N/N=C(\[O-])CCn2c3ccccc3c3ccccc32)cc1	1.47
Cn1c(=O)oc2cc(S(=O)(=O)NCCC(=O)N3CCc4ccccc4C3)ccc21	-8.83
COc1ccc(C(CNS(=O)(=O)c2ccc(F)cc2)N2CCN(C)CC2)cc1 (stereo unspecified)	3.53
NC(=O)COC(=O)C12CC3CC(CC(O)(C3)C1)C2	17.4
CCOc1ccc(C(C)=O)cc1CSc1nc(C)cc(C)n1	4.1
CC(=O)c1cccc(NC(=O)NC2CCCCC2)c1	-2.42
COCCn1c(-c2ccc(Cl)cc2)cnc1SCC(=O)NCCc1ccc(OC)c(OC)c1	12.7
C=COCCn1c(-c2nonc2N)nc2ccccc21	18.4
CCOC(=O)C[N+](C)(C)CCOC1CC2CCC1(C)C2(C)C (stereo unspecified)	6.45
CC(C)CCOC(=O)C[N+](C)(C)CCOC1CC2CCC1(C)C2(C)C (stereo unspecified)	-2.94
CCCOC(=O)C[N+](C)(C)CCOC1CC2CCC1(C)C2(C)C (stereo unspecified)	-23.2
CCCCOC(=O)C[N+](C)(C)CCOC1CC2CCC1(C)C2(C)C (stereo unspecified)	-9.77
CC(C)CCNC(=O)C1(c2cccs2)CCOCC1	-3.36
O=C(NCc1ccccn1)Nc1cccc(Cl)c1Cl	7.04
O=C1C=C(O)c2cccc(O)c2C1=O	4.81
O=C1C=C(O)c2c(O)cccc2C1=O	5.73

SMILES	inhibition [%]
CC(=O)c1cccc(NC(=O)CCc2nnc3ccc(N4CCOCC4)nn23)c1	9.13
Cc1ccc(-c2csc3nc4c5ccccc5c(NCCCN5CCOCC5)nn4c(=O)c23)cc1	2.89
O=c1c2ccccc2nc2c3ccccc3c(NCCN3CCOCC3)nn12	-8.49
COc1cccc(/C=N/NC(=O)c2ccc(CN3c4cccc5cccc(c45)S3(=O)=O)cc2)c1	-6.43
Cc1cc(OCC(O)CNC(C)(C)C)ccc1Cl (stereo unspecified)	-6.41
OC(CNCCc1ccc(Cl)cc1)COc1ccc2ccccc2c1 (stereo unspecified)	7.14
Cc1nc(N)nc(N/N=C/c2ccccc2)n1	-5.41
COCC(C)NS(=O)(=O)c1ccccc1 (stereo unspecified)	-1.07
CC(=O)c1cccc(NC(=O)c2sc3nc4n(c(=O)c3c2C)CCCCC4)c1	11.4
NC(=S)N/N=C/c1c(O)ccc2ccccc12	-8.26
O=C(CN1CCOCC1)N/N=C/c1c(O)ccc2ccccc12	3.4
O=C(CN1CCCc2ccccc21)N/N=C/c1c(O)ccc2ccccc12	41.7
Oc1ccc2ccccc2c1/C=N/Nc1ccccc1	-2.22
CCc1nccn1CCC(=O)N1CCCC(N2CCN(c3cccc(Cl)c3)CC2)C1 (stereo unspecified)	-2.69
CN1CCCN(C(=O)c2cccc3ccccc23)CC1	-0.73
O=C1CC(C(=O)N2CCN(c3ccc(F)cc3)CC2)CN1CCc1ccccc1 (stereo unspecified)	5.66
CCCN(CC(=O)Nc1ccccc1C)C(=O)COc1ccc2c(c1)CCC2	-2.3
CN1CCCN(C(=O)c2c(F)cccc2Cl)CC1	-6.36
CCCS(=O)(=O)N1CCN(C(=O)COc2ccccc2)CC1	1.1
Cn1c(NC(=O)C[n+]2cc(-c3ccc(Cl)cc3)n3c2CCC3)cc(=O)n(C)c1=O	4.64
O=C(C[n+]1cc(-c2ccccc2)n2c1CCC2)Nc1nc(-c2ccccc2)cs1	2.36
O=C(C[n+]1cc(-c2ccccc2)n2c1CCC2)N1c2ccccc2Sc2ccccc21	9.1
Cn1c(NC(=O)C[n+]2cc(-c3ccc(F)cc3)n3c2CCC3)cc(=O)n(C)c1=O	4.11
O=C(C[n+]1cc(-c2ccc(F)cc2)n2c1CCC2)Nc1nc(-c2ccccc2)cs1	14.9

SMILES	inhibition [%]
O=C(C[n+]1cc(-c2ccc(Cl)cc2)n2c1CCC2)N1c2ccccc2Sc2ccccc21	17.8
CC1CCc2c(nc3ncnn3c2N2CC(C)OC(C)C2)C1 (stereo unspecified)	-10.6
Cc1ccc(S(=O)(=O)CCC(=O)Oc2ccc(-c3nnco3)cc2)cc1	-2.63
COc1cccc(CN2CCN(Cc3cc(OC)c(OC)cc3OC)CC2)c1	-6.37
O=C(N/N=C/c1ccccc1F)c1cccc2ccccc12	-1.58
COc1ccc2cc(C(=O)N/N=C/c3sc4ccccc4c3O)ccc2c1	9.41
O=C(N/N=C/c1ccccc1O)c1cccc2ccccc12	7.21
COc1ccc(C(=O)N/N=C/c2c[nH]c3ccccc23)cc1	4.37
CCC(=O)N1CCc2cc(Br)cc(S(=O)(=O)CCC(=O)NCCOC)c21	1.63
COC(=O)[C@@H](NC(=O)Nc1ccc(OC(F)(F)F)cc1)C(C)C	-9.58
O=C1CC(c2ccccc2Cl)Cc2c1cnn2-c1nc2ccccc2s1 (stereo unspecified)	-5.22
Cc1nn(C)c(C)c1CN(C)C(=O)CCCC(=O)O	-3.44
CCOc1ccccc1-c1ccc(C(=O)NCc2ccccc2)o1	-2.75
Cc1c(Cl)cccc1NC(=O)CNC(=O)c1ccc(F)cc1	-6.63
O=C1C(=O)N(CCO)C(c2cccc(F)c2)/C1=C(\O)c1ccc(Cl)cc1 (stereo unspecified)	0.663
O=C(COC(=O)CCCN1C(=O)c2cccc3cccc(c23)C1=O)Nc1cccc(Br)c1	5.32
Cc1ccc(C2=NN(CC(=O)NCc3ccccn3)C(=O)CC2)cc1	15.1
O=C(Nc1cccc(Cl)c1)NC1CCS(=O)(=O)C1 (stereo unspecified)	0.08
CCCCCCCCCCC[N+](C)(C)CC/C=C1/c2ccccc2Sc2ccc(Cl)cc21	0.18
CCCCCC[N+](C)(C)CC/C=C1/c2ccccc2Sc2ccc(Cl)cc21	-5.82
O=C(O)c1ccccc1SSc1ccccc1C(=O)O	-0.72
CCC(Sc1ccccc1C(=O)O)C(=O)O (stereo unspecified)	-0.12
O=C1C(Cl)=C(Nc2ccccc2)C(=O)c2ccccc21	4.63
CCNC1=C(Cl)C(=O)c2ccccc2C1=O	22.7
